Hit rate of the full screen: of about 280,000 compounds, about 1,100 (0.39%) were called active. A call without a number means that no potency is given here. Not shown: some 7% with an inconclusive outcome. Calls come from the whole dose curve; as a rule, active = well fitted inhibition curve with a large enough effect; inconclusive = small, poorly fitted or top-dose-only effect, or effect the other way; inactive = flat fitted curve, though single readings scatter. The sample as a whole holds a higher share of actives than the screen did.
Each molecule was assayed against Microtubule-associated protein tau (Homo sapiens) (UniProt P10636) (assay: qHTS for Inhibitors of Tau Fibril Formation, Fluorescence Polarization). Conditions: K18 P301L tau heparin fibrillization, Alexa594 FP, 6 h; series mostly up to 57.7 µM.
Sequence of Microtubule-associated protein tau (Homo sapiens) (P10636 561-689 P618L limits assumed): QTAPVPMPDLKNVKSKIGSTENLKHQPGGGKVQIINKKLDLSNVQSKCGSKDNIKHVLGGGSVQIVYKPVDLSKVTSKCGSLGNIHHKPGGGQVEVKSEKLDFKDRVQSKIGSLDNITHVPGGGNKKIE
In short: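 K18 P301L tau (15 uM unlabeled/0.24 uM Alexa 594-labeled, final) + compound + heparin 20 uM final; 100 mM NaOAc pH 7; 6 hr 37 C; ThT 30 uM final added, 1 hr RT; FP ex 555/em 632 nm.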
Note: nearly all actives have a fitted effect of over 55% in size.
Potency is the fitted concentration of half-maximal effect.

| Structure (SMILES) | Potency |
| --- | --- |
| Oc1c(C=Nc2cccc3nsnc23)ccc2ccccc12 | 3.98 µM (active) |
| COc1ccc2c(c1OC)C(=O)OC2Nc1nc(-c2ccccc2)cs1 (stereo not drawn) | 31.6 µM (active) |
| CCc1nc2cccnc2n1-c1ccc(CC(=O)Nc2c(C)cccc2C)cc1 | inactive |
| O=c1[nH]c2ccccc2n2c(-c3ccccc3)nnc12 | 14.1 µM (active) |
| CC(C)(C)c1nnc(NC(=O)C2c3ccccc3Oc3ccccc32)s1 | 15.8 µM (active) |
| COc1ccc(-c2csc(-c3c(N)c(C(=O)c4ccc(OC)c(OC)c4)n4ccccc34)n2)cc1 | inactive |
| Cc1nc(SCCOc2ccc(Cl)cc2)[nH]c(=O)c1Cc1ccccc1 | inactive |
| CC1CN(C(=O)N2CCC(C(=O)NCc3ccco3)CC2)c2cc(Cl)ccc2O1 (stereo not drawn) | inactive |
| COC(=O)c1c(NC(=O)C(C)Oc2ccc(Cl)c(C)c2)sc(C)c1C (stereo not drawn) | inactive |
| O=C(Nc1ccccc1)Nc1nnc(COc2ccccc2F)s1 | 14.1 µM (active) |
| O=C(CCCN1C(=O)/C(=C/c2ccccc2)SC1=S)Nc1ccc(O)cc1 | inactive |
| CCN(CC)S(=O)(=O)c1ccc2c(c1)N(CC(=O)NCC(C)c1ccccc1)C(=O)CO2 (stereo not drawn) | inactive |
| COc1ccc(OC)c(C2C3=C(N=c4s/c(=C\c5cccc(O)c5)c(=O)n42)c2ccccc2CC3)c1 (stereo not drawn) | 22.4 µM (active) |
| CC(=O)c1cccc(S(=O)(=O)N2CCC(n3nnc4cc(F)ccc43)CC2)c1 | inactive |
| Cc1ccc(Cl)cc1N1CCN(C(=O)CN2C(=O)COc3ccc(S(=O)(=O)N4CCOCC4)cc32)CC1 | inactive |
| CCOC(=O)C1=C(C)N=c2s/c(=C\C(=O)OC)c(=O)n2C1c1ccc(OC)cc1 (stereo not drawn) | inactive |
| COc1cccc(NC(=O)NCc2ccc(F)cc2)c1 | inactive |
| Cc1ccc(Cl)cc1N1CCN(C(=O)C2CCC(CNS(=O)(=O)c3cccs3)CC2)CC1 (stereo not drawn) | inactive |
| COC(=O)c1scc(-c2ccccc2)c1S(=O)(=O)Nc1ccccc1 | inactive |
| Cc1cccc(CC(=O)N2CC(=O)Nc3ccc(F)cc3C2c2ccccc2)c1 (stereo not drawn) | inactive |
| Cc1cccc(NC(=O)c2cccc(C(F)(F)F)c2)c1 | inactive |
| COc1ccc(C(=O)Nc2ccccc2C(=O)N/N=C/c2ccc(O)c(OC)c2)cc1 | inactive |
| CCN(CC(=O)NCCc1ccccc1)S(=O)(=O)c1ccc(C)cc1 | inactive |
| Cc1ccc(C(=O)N2c3ncnn3C3(CCCCC3)[C@@H]3CCCC[C@@H]32)cc1 | inactive |
| COc1ccc2c(c1)c(N1CCCC1=O)c(C(=O)Nc1ccccc1C(F)(F)F)n2C | inactive |

| Structure (SMILES) | Potency |
| --- | --- |
| c1ccc2c(NCC3CCCO3)nc(-c3ccncc3)nc2c1 (stereo not drawn) | inactive |
| Cc1ccc(OCCSc2nc3ccc(NC(=O)COc4ccc(C)cc4)cc3s2)cc1 | inactive |
| CCc1cccc(NC(=O)CSc2nccn2C)c1 | inactive |
| COc1cccc(Nc2nc(N)c([N+](=O)[O-])c(NCc3ccco3)n2)c1 | 3.16 µM (active) |
| COc1ccc(C2CC(=O)N(Cc3ccccc3C)c3c2c(C)nn3-c2nc(C)cc(C)n2)c(OC)c1 (stereo not drawn) | inactive |
| COc1cc(/C=N/NC(=O)c2ccccc2)ccc1OS(=O)(=O)c1ccccc1 | 35.5 µM (active) |
| Cc1ccc(C)c(N2CCN(c3ccc4cc(S(=O)(=O)N5CCC(C)CC5)ccc4n3)CC2)c1 | inactive |
| Cc1cccc(N2CCN(C(=O)c3cnc(N4CCCC4)nc3C)CC2)c1C | inactive |
| CCC(=O)N1CCc2cc(CNC(=O)Nc3ccccc3Cl)ccc21 | inactive |
| CN(C)S(=O)(=O)c1cccc(C(=O)Nc2cccnc2)c1 | inactive |
| COc1ccc(/C=N/S(=O)(=O)c2ccccc2)cc1OC | inactive |
| O=C(COC(=O)c1ccccc1)Nc1cccc(S(=O)(=O)N2CCOCC2)c1 | inactive |
| COc1ccc(Nc2nc(Cl)nc(NCc3ccco3)n2)cc1 | inactive |
| CCc1ccc(CN(Cc2ccco2)C(=O)COc2ccc(Cl)c(C)c2)cc1 | inactive |
| Cc1ccc(Cn2cc(CCC(=O)NCc3ccc(OC(C)C)cc3)c3ccccc32)cc1 | inactive |
| CC(=O)Nc1ccc2nc(SCCOc3cc(C)cc(C)c3)sc2c1 | 12.6 µM (active) |
| Cc1ccc(S(=O)(=O)N2CCCc3cc(NS(=O)(=O)c4cc(C)ccc4C)ccc32)cc1 | inactive |
| Fc1ccc(CSc2nc(NCc3ccccc3)c3ccccc3n2)cc1 | inactive |
| N#C/C(=C\c1ccccc1C(F)(F)F)C(=O)Nc1ccccc1F | inactive |
| COCCn1c(SCC(=O)c2cc(C)ccc2C)nc2cc(C(=O)NC3CCCC3)ccc2c1=O | inactive |
| Cc1c(Cl)cccc1-c1ccc(CNCCCSc2nnnn2C)o1 | inactive |
| Cc1cc(NC(=O)Nc2ccccc2)n(-c2ccccc2)n1 | inactive |
| COc1ccc(S(=O)(=O)NCc2cccn2Cc2cccc(C)c2)cc1Cl | inactive |
| Cc1cc(C)c(NC(=O)CCc2c(C)nc3c(c(C)nn3C(C)(C)C)c2C)c(C)c1 | inactive |
| COc1ccc(N2CCN(c3nc(-c4ccccc4F)nc4ccccc34)CC2)cc1 | inactive |

| Structure (SMILES) | Potency |
| --- | --- |
| COc1ccc(OC)c(NC(=O)CSc2nc3ccccc3nc2N2CCCCC2)c1 | inactive |
| CNc1nc(-c2ccccc2OC)nc2ccccc12 | inactive |
| COc1ccc(CCNC(=O)c2ccc(-n3c(C)cc4c3CCCC4)cc2)cc1OC | inactive |
| CCN1CCc2nc3sc(C(=O)Nc4ccccc4OC(F)(F)F)c(N)c3cc2C1 | inactive |
| Cc1ccc2oc3c(c(=O)c2c1)C(c1ccc([N+](=O)[O-])cc1)N(CCCN1CCOCC1)C3=O (stereo not drawn) | inactive |
| Cc1cccc(NC(=O)CSc2nc3c([nH]c4ccccc43)c(=O)n2-c2cc(C)cc(C)c2)c1 | inactive |
| Fc1ccc(Nc2nc(SCc3ccccc3Cl)nc3ccccc23)cc1 | 6.31 µM (active) |
| CCOc1ccc2nc(Nc3nc4ccc(NC(C)=O)cc4s3)sc2c1 | inactive |
| COc1ccccc1C(=O)NCCn1cc(SCc2ccccc2Cl)c2ccccc21 | inactive |
| COc1ccccc1CNC(=O)NCc1noc2ccc(C)cc12 | inactive |
| COc1ccc(N2CCN(C(=O)C3CCCN(C(=O)c4cc5sccc5n4C)C3)CC2)cc1 (stereo not drawn) | inactive |
| C(=N\N1CCN(c2ccccn2)CC1)/C1=C(N2CCOCC2)C(=C/c2ccccc2)/CC1 | inactive |
| O=C(Nc1ccc(-c2nc3cc(NC(=O)c4ccccc4Cl)ccc3o2)cc1)c1ccccc1Cl | inactive |
| CCOC(=O)N1CCc2c(sc3c2c(=O)n(-c2ccc(CC)cc2)c(=O)n3C)C1 | inactive |
| Cc1ccc(CNS(=O)(=O)c2ccc(C(=O)N(C)C)s2)cc1 | inactive |
| COc1ccc(N(C(=O)c2cccnc2)S(=O)(=O)c2ccc3c(c2)n(C)c(=O)n3C)cc1 | inactive |
| O=C1C(c2ccccn2)=[N+]([O-])c2ccccc21 | 7.94 µM (active) |
| Cc1ccc(C)c(S(=O)(=O)c2nnn3c2nc(N2CCOCC2)c2sccc23)c1 | inactive |
| CCN(CC)CCNC(=O)c1cc2c(=O)oc3ccc(C)cc3c2s1 | inactive |
| COC(=O)c1ccccc1NC(=O)c1ccc2c(=O)n3c(nc2c1)CCCCC3 | inactive |
| CN(c1ccccc1)c1nc(N)c([N+](=O)[O-])c(NCc2ccco2)n1 | inactive |
| Oc1cc(O)c2c(c1)OC(c1ccc(O)c(O)c1)C(O)C2 (stereo not drawn) | 14.1 µM (active) |
| Cc1ccc2sc(N(Cc3cccnc3)C(=O)C3COc4ccccc4O3)nc2c1C (stereo not drawn) | inactive |
| Cc1cccc(NC(=O)Cn2nc(-c3ccc(Cl)cc3)c3ccccc3c2=O)c1 | inactive |
| COc1ccc(-c2noc(-c3ccc(N4CCN(c5ccccc5)CC4)c([N+](=O)[O-])c3)n2)cc1OC | inactive |

| Structure (SMILES) | Potency |
| --- | --- |
| Cc1ccc(C(=O)Nc2ccc(C(=O)O)cc2)cc1S(=O)(=O)Nc1ccccc1 | inactive |
| COc1ccc(-c2cn3c(C)c(C(=O)Nc4cc(C)cc(C)c4)sc3n2)cc1 | inactive |
| O=C(Nc1cccc(NC(=O)c2ccc(Br)cc2)c1)c1ccccc1 | inactive |
| CCOC(=O)N1CCc2c(sc(NCc3cccc(F)c3)c2C(=O)Nc2ccccc2OCC)C1 | inactive |
| COc1ccc(S(=O)(=O)NC(C)C)cc1C(=O)NC1CCCCC1 | inactive |
| Cc1cccc(C(=O)N2CCc3cc(CNC(=O)Cc4ccc(F)cc4)ccc32)c1 | inactive |
| COc1ccc(-c2nn(-c3ccccc3)cc2/C=C\C(=O)Nc2ccc(C(=O)O)cc2)cc1 | inactive |
| Cc1ccc(Cn2c(C)c3cnn(CC(=O)NCc4ccccc4)c(=O)c3c2C)cc1 | inactive |
| COc1ccc(-n2c(SCC(N)=O)nc3c(oc4ccccc43)c2=O)cc1 | inactive |
| Cc1cccc2nc(-c3ccc(Cl)s3)c(Nc3ccc4c(c3)OCCO4)n12 | inactive |
| O=C1C(Cl)=C(N2CCOCC2)C(=O)N1c1ccccc1 | 28.2 µM (active) |
| Cc1cccc(NC(=O)Nc2cccc(Oc3c(F)c(F)c(F)c(F)c3F)c2)c1 | 8.91 µM (active) |
| CC(C)c1ccc(NS(=O)(=O)c2ccc3[nH]cc(C(=O)NC4CCCC4)c(=O)c3c2)cc1 | 11.2 µM (active) |
| Cc1ccc(NC(=O)C2CCN(S(=O)(=O)c3cc(-c4noc(C)n4)ccc3C)CC2)c(C)c1 | inactive |
| COc1ccc(-n2c(=O)c3c(c4cc(OC)ccc4n3C)n(Cc3cccc(C)c3)c2=O)cc1 | inactive |
| COc1cc2c(=O)c(S(=O)(=O)c3ccc(C(C)C)cc3)cn(Cc3ccccc3C)c2cc1OC | inactive |
| CCc1ccccc1NC(=O)N1CCC2(CC1)Oc1ccccc1C(=O)N2Cc1ccccc1F | inactive |
| O=C(CCN1C(=O)/C(=C/c2cccs2)SC1=S)NNC(=O)c1cccc(O)c1 | 35.5 µM (active) |
| CSc1nc(Nc2ccc(F)cc2)cc(-c2ccccc2)n1 | 15.8 µM (active) |
| O=C(CNS(=O)(=O)c1cccs1)N1CCN(c2ccccc2Cl)CC1 | inactive |
| Cc1cc(C)cc(NS(=O)(=O)c2ccc3[nH]cc(C(=O)N4CCCCC4)c(=O)c3c2)c1 | inactive |
| Cc1ccc(-c2nnc(-c3ccc(NC(=O)c4cccs4)cc3)o2)cc1 | inactive |
| O=C(CSc1nc(Nc2ccc(F)c(F)c2)c2ccccc2n1)c1ccc(Cl)cc1 | inactive |
